# SARS PLP yeast = SARS-CoV PLP inhibition in yeast; S. cerevisiae expressing SARS-CoV PLpro, growth rescue; Potency, µM (top dose mostly 32.9 µM), for inactives: at the top dose activity, positive = growth rescue, actives largely listed as activators; actives 0.19% (n = 330,000); AID 485353; further: 0% is about no effect; nearly all actives have a fitted effect of over 55% in size
# NS1 inh = influenza NS1 inhibition; AID 2326; Potency, µM (titrated, usually from 46.1 µM), for inactives: at the highest dose activity, positive = more growth; actives 0.4% (n = 270,000); further: actives are rising curves; nearly all actives have a fitted effect of over 50% in size
#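 OD600 was taken as the measure of yeast growth restored by compound in an NS1-expressing S. cerevisiae strain. Cells had been washed out of glucose medium and diluted 1:100 into galactose -URA medium, pH 6.0.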
# Pf growth 48h = inhibits P. falciparum growth in the first generation, 48 h; P. falciparum luciferase growth in erythrocytes, 48 h; Potency, µM (titrated, usually from 28.7 µM), for inactives: top-dose activity change, negative = inhibition, hits mostly inhibitors; actives 5.9% (n = 310,000); AID 504832; active means well fitted inhibition curve with a large enough effect; inconclusive means small, poorly fitted or top-dose-only effect, or another doubt; inactive means no such curve, though single readings can be large or run the other way; further: on the % scale 0 is the no-effect control and ±100 the full control effect
#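 Erythrocytes infected with P. falciparum carrying an integrated firefly luciferase reporter (2% hematocrit, 0.1% parasitemia final) were exposed to compounds in RPMI 1640 with 0.5% Albumax at 37 C, 5% CO2. Growth inhibition was scored as reduced luminescence.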
# RE007 growth inh = less growth of the S. pombe RE007 Vpr strain | S. pombe RE007 Vpr strain, BacTiter-Glo ATP luminescence, 24 h | actives 0.21% (n = 360,000) | Potency, µM (titrated, usually from 92.2 µM), for inactives: top-dose activity change, negative = less growth, most hits filed as inhibitors | AID 651644; active means well fitted falling curve with a large enough effect; inconclusive means small, poorly fitted or top-dose-only effect; inactive means no such curve, though single readings can be large or run the other way; further: on the % scale 0 is the no-effect control and ±100 the full control effect; nearly all actives have a fitted effect of over 50% in size
#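 Fission yeast strain RE007, carrying one chromosomally integrated HIV-1 vpr copy, was seeded at OD 0.01 in PMG+AL medium with 23 nL pinned compound. After 24 h at 30 °C and 99% humidity, viability was read by BacTiter-Glo luminescence.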
# Pf growth 96h = inhibits malaria parasite growth, 96 h; P. falciparum luciferase reporter growth, 96 h; Potency, µM (series often up to 28.7 µM), for the others: at the top dose activity change, negative = inhibition, most hits filed as inhibitors; actives 6.9% (n = 320,000); AID 504834; active means well fitted inhibition curve with a large enough effect; inconclusive means small, poorly fitted or top-dose-only effect, or another doubt; inactive means no such curve, though single readings can be large or run the other way; further: on the % scale 0 is the no-effect control and ±100 the full control effect
#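 Luminescence readout: decreased luciferase signal marks inhibited growth of reporter-expressing P. falciparum in infected red cells (2% hematocrit, 0.05% parasitemia final), exposed to compound two generations (96 h, 37 C, 5% CO2).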
# * = called active by the depositor; ? = inconclusive; nt = no result given; [ ] = another dose, or the depositor's remark. Rows were chosen to be rich in hits. Some 9.5% of all compounds tested hit in one or more screens of this group. Unless noted, the call rests on the fitted dose curve. Potency means the concentration at half of the fitted maximal effect.
SMILES,SARS PLP yeast,NS1 inh,Pf growth 48h,RE007 growth inh,Pf growth 96h
CCC(=O)Nc1ccc2c(c1)ncn2-c1ccc(C)cc1,0%,nt,139%,26%,?
O=[N+]([O-])c1ccc2nc(-c3ccccc3)n(OCc3ccc(Cl)cc3)c2c1,-2%,-81%,30%,14%,13µM*
CC(C)C(c1nnnn1C1CCCCC1)N1CCc2ccccc2C1 (stereo unspecified),-3%,-14%,15µM*,-4%,8%[5.75 µM]
COc1ccccc1C(CNC(=O)C(CCSC)NS(=O)(=O)c1ccccc1F)N1CCCC1 (stereo unspecified),2%,nt,?,-5%,10%
CC1CCCN(CCCNC(=O)c2ccc3c(c2)N(Cc2ccc(F)cc2)C(=O)c2ccccc2S3=O)C1 (stereo unspecified),?,-3%,13µM*,-12%,12µM*
Cc1ccc2c(c1)-c1c(cnn1CC(=O)Nc1ccccc1N1CCN(C)CC1)CO2,1%,-13%,10µM*,14%,-33%
O=C(CC1N=C2c3ccccc3N=C(SCc3ccc(Cl)cc3)N2C1=O)NCc1ccco1 (stereo unspecified),0%,9%,3.3µM*,-10%,nt
COc1cccc(-c2cc(C(=O)Nc3cc(C)n(Cc4ccc(Cl)cc4)n3)no2)c1,-7%,0%,10µM*,-7%,22%
COc1cccc(C2CC(c3ccc(NS(C)(=O)=O)cc3)=NN2C(=O)c2ccccc2)c1OC (stereo unspecified),1%,nt,?,-24%,-76%
COc1cc(C(=O)OCC(=O)N2CCCCC2C)ccc1OCc1c(C)noc1C (stereo unspecified),-3%,nt,9.3µM*,0%,?
Cc1cc(Oc2cc(NN3CCCCC3)c([N+](=O)[O-])cc2[N+](=O)[O-])c(C(=O)c2ccccc2)cc1Cl,0%,-6%,?,1%,8.3µM*
Cc1cc(C)cc(NC(=O)c2ccc(S(=O)(=O)N(C)CC3CCCO3)cc2)c1 (stereo unspecified),-2%,-52%,?,5%,2.6µM*
COc1ccc(NC(=O)Cn2c(CCC(=O)O)ccc2-c2ccccc2)cc1,2%,?,7%,7%,78%
COc1cc(OC)cc(-c2c(-c3cccs3)c3cc(-c4ccn[nH]4)ccc3n2C)c1,1%,nt,4.7µM*,1%,?
O=C(O)c1cn(-c2ccccc2)nc1C(=O)O,-20%,10%,-1%,7%,-18%
O=c1[nH]n(Cc2ccccc2)c2ccccc12,-1%,4%,3%,14%,?
Cc1csc2ncc(C(=O)Nc3ccon3)c(=O)n12,-14%,-21%,18%,-5%,2.6µM*
COc1ccc(-c2nc3c4ccccc4ccn3c2Cc2ccccc2)cc1OC,nt,nt,nt,-23%,nt
COc1ccc(-c2cc(C(=O)Oc3ccc([N+](=O)[O-])cc3)c3ccccc3n2)cc1,-6%,6%,-4%,?,13µM*
CN1CCN(c2ccc(S(=O)(=O)N3CCCCC3)cc2NC(=O)c2ccc3ccccc3c2)CC1,-1%,7%,9.3µM*,8%,9.3µM*
COc1ccc(C2=NN(C(=O)c3cccs3)C(c3ccccc3O)C2)cc1 (stereo unspecified),-7%,nt,10µM*,7%,?
CCCN1CCC(=O)N([C@H](CSc2ccc(Br)cc2)Cc2ccccc2)CC1,0%,0%,?,-6%,1.9µM*
CC(NC(=O)CN1C(=O)NC2(CCCCC2)C1=O)c1ccc(S(N)(=O)=O)cc1 (stereo unspecified),nt,nt,nt,-3%,nt
CCOc1ccc(Nc2ncnc3c2cnn3C)cc1,-3%,-22%,19%,10%,-8%
COc1ccc(-c2ccc(=O)n(CC(=O)NCC3COCCO3)n2)cc1 (stereo unspecified),1%,nt,-25%,13%,?
SMILES,SARS PLP yeast,NS1 inh,Pf growth 48h,RE007 growth inh,Pf growth 96h
CN(C(=O)c1ccccc1C(=O)O)C1CC(C)(C)NC(C)(C)C1,nt,8%,nt,nt,nt
N=c1c(C(=O)NC2CCCC2)cc2c(=O)n3ccccc3nc2n1Cc1ccccc1,15%,-2%,?,5%,?
O=C(C1=C[C@H](c2ccc3c(c2)OCO3)C[C@H](OCCCCO)O1)N1CCN(Cc2ccc3c(c2)OCO3)CC1,0%,-8%,?,1%,?
NNC(=O)c1cc2sccc2s1,-3%,2%,?,10%,39%
CN(C)c1nc(OCCNC(=O)COc2ccc(Cl)cc2Cl)nc(N(C)C)n1,24%,7%,nt,-11%,?
COc1ccc(C(=O)Oc2ccc(N(C)S(=O)(=O)c3ccccc3)cc2)cc1[N+](=O)[O-],?,?,8%,12%,51%
COc1ccc(-c2ccc(N(C)C)cc2)cc1[C@H]1[C@H]2C=CC[C@@H](C)[C@@H]2C(=O)N1Cc1ccccc1,1%,1%,?,-3%,?

# Screening results: PubChem, National Center for Advancing Translational Sciences (NCATS)
